Test results published in the supplement of paper PMC6555819.

Assays:
Assay in all cases: PBM binding z-score (relative to random genomic background probes); higher = stronger binding; sequences stand for … in GC…GCGATTGACAGCGTAGAATGAAGG
[1] = test system: RARb homodimer (NR concentration 270 nM)
In short: (§1)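 Regression normalization was applied to scanned fluorescence from custom Agilent 4×180K protein-binding microarrays. Before scanning, arrays were incubated 1 h with ligand-free nuclear receptor dimers, and binding was detected with antibodies against each partner (one per run). Binding z-scores use the random background probes as reference.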

[2] = test system: RARg:RXRa (NR concentration 270 nM, RXRa partner concentration 90 nM)
In short: as §1

[3] = test system: RARg homodimer (NR concentration 270 nM)
In short: as §1

[4] = test system: RXRa DBDmut IVT, anti-RXR (DBD mutation: RXRa K156A/R161A, NR concentration 90 nM)
In short: as §1

[5] = test system: RXRa homodimer (NR concentration 180 nM)
In short: as §1

[6] = test system: THRa:RXRa (NR concentration 90 nM, RXRa partner concentration 90 nM)
In short: as §1

[7] = test system: THRa homodimer (NR concentration 90 nM)
In short: as §1

[8] = test system: VDR homodimer (NR concentration 270 nM)
In short: as §1

| Sequence | PBM binding z-score [1] | PBM binding z-score [2] | PBM binding z-score [3] | PBM binding z-score [4] | PBM binding z-score [5] | PBM binding z-score [6] | PBM binding z-score [7] | PBM binding z-score [8] |
| --- | --- | --- | --- | --- | --- | --- | --- | --- |
| ACAGACAGGTGAGTGGAGGTAACTCAGCTGGACG | 0.51 | 0.417 | 0.421 | -0.468 | 0.451 | 2.29 | -0.0738 | -0.0506 |
| GATCCAGGGTCAAGGCCAGAGTACGCGTATTGAT | 3.61 | 5.58 | 5.08 | 2.45 | 6.11 | 3.65 | 1.11 | 2.04 |
| AGAATGAGGTGACCAAAGATCAGGGAAACGCTTG | 0.672 | 1.06 | 1.01 | -0.266 | 1.51 | 2.53 | 0.878 | -0.347 |
| GCAGACATGTGAAACGCAGGTAACTCAGGGTGGC | -0.931 | -0.194 | -0.391 | -0.691 | -0.0899 | 0.4 | -0.871 | -1.27 |
| CCTGCTAGGTCATGGTCCGCTAATCTACAGTATG | 2.55 | 3.73 | 4.05 | 1.74 | 2.66 | 2.86 | 1.1 | 0.414 |
| TTACCAAGGTGGAGGTCGTTGATCCCTCTGTAGA | 1.15 | 0.155 | -0.0331 | 0.0989 | 1.41 | 1.4 | 0.145 | 1.32 |
| TCGAGTAGGTTAGTCGGGGCATTCACCCAACATA | 0.552 | 0.0959 | -0.000869 | 0.343 | 0.097 | 1.31 | 0.381 | 0.754 |
| GTACCAAGGTGAATAGGACGTTGATGAGTAGGCG | 0.539 | 0.543 | 0.959 | -0.489 | 0.542 | 1.24 | 0.345 | 0.0653 |
| CAAACTAGGTCACCGGAAGGACAAAGTCCGCATG | 4.21 | 6.38 | 6.15 | 1.54 | 3.82 | 3.81 | 2.12 | 1.38 |
| AGAATGAGGTTACTAAGATCAGGGAATTGCGGTC | 1.12 | 1.25 | 1.15 | 1.43 | 1.98 | 2.28 | 0.919 | 0.836 |
| AATCCAGGGTCATCGTAGGCCAGAGTACGCACAG | 3.82 | 5.9 | 5.22 | 3.32 | 6.77 | 4.55 | 1.86 | 4.06 |
| GGAACGAGGGCAAATTTGATAGCATCTGTCGACG | 0.969 | 1.06 | 1.73 | 2.41 | 0.93 | 0.959 | -0.432 | 0.807 |
| CGTCCAAGGCCAGAGAGGTCAGTGAATGCCGAGT | 4.2 | 3.05 | 4.27 | 1.06 | 2.22 | 2.77 | 0.817 | 2.55 |
| CCTAGTGGGCCATTCAGAGGTCATTGATCATATG | 3.74 | 4.53 | 3.07 | 0.957 | 3.76 | 3.08 | 1.34 | 3.53 |
| CATACAGGGTCACCTAGGCCAGAGTAGGGACGGC | 3.71 | 5.53 | 5.52 | 2.15 | 6.27 | 3.65 | 1.57 | 2.32 |
